Test results taken from PubChem BioAssay AID463173 (ICCB-Longwood Screening Facility, Harvard Medical School, 2010).
Hit rate of the full screen: of about 52,000 compounds, about 4,300 (8.3%) were called active. The full list was thinned out, with actives kept by preference. Values without a mark were called inactive. Rule as the data show it: active = survival mostly below about 52% (no sharp cut-off); inactive = mostly above about 56%.

Each compound was assayed on DeltatarO mutant (assay: S. aureus survival, RN4220 and DeltatarO strains – OD600, teichoic acid synthesis inhibitors, primary screen (AID 463173)). Settings: S. aureus RN4220 wild type/DeltatarO growth, OD600, 18 h, stronger effect = lower value, screened at 18.75 µg/mL (by protocol).

Structure (SMILES) | survival
Cc1cccc(Nc2nc3nonc3nc2N/N=C\c2cccs2)c1C | 69%
Cc1cc(C)n(C(C)CC(=O)NCc2ccc(Cl)cc2)n1 (stereo not given) | 69%
COc1ccccc1/C=C/c1nc(C#N)c(NCC(C)C)o1 | 47% (active)
COc1ccc(OC)c(NC(=O)Cc2c(C)n(C(=O)c3ccc(Cl)cc3)c3ccc(OC)cc23)c1 | 74%
COc1ccccc1N1CCN(c2ncnc3c2cnn3-c2ccc(C)cc2)CC1 | 91%
COc1ccccc1CNC(=O)COCc1cc(-c2ccc3c(c2)OCO3)on1 | 25% (active)
CC(C)(C)NC(=S)Nc1ccc2nccnc2c1 | 65%
Cc1ccc(NC(=O)C(Cc2ccccc2)NS(=O)(=O)c2cccs2)cc1Cl (stereo not given) | 90%
CCN(C(=O)c1cccn(Cc2cccc(Cl)c2)c1=O)c1ccccc1 | 80%
Cc1cc2oc(C(=O)Nc3cccc(-c4nc5ccccc5o4)c3)c(C)c2cc1C | 74%
COc1ccc(CNC(=O)c2ccc3c(c2)N(Cc2ccccc2C)C(=O)c2ccccc2S3=O)cc1 (stereo not given) | 99%
O=C(Cn1c(=O)oc2cc(S(=O)(=O)N3CCCCCC3)ccc21)NCc1ccccc1Cl | 78%
CC(C)CNC(=O)C1CCN(S(=O)(=O)c2ccc(-n3cnnn3)cc2)CC1 | 86%
COc1ccc(-c2noc(CC(=O)Nc3ccc(Br)cc3C)n2)cc1 | 59%
CCOC(=O)c1c(SCC(=O)Nc2cccc(C)c2C)nc(=O)[nH]c1C | 67%
Cc1ccc2c(c1)cc1c(=O)n(CC(=O)N(C)c3ccccc3)nc(C)n12 | 129%
O=C(CSCc1ccccc1Cl)N1CCN(c2ccc(F)cc2)CC1 | 46% (active)
Cc1sc(-c2cc3c([nH]c2=O)CC(c2ccccc2)CC3=O)nc1-c1ccc(Cl)cc1 (stereo not given) | 73%
Cc1cccc(OCC(=O)Nc2ccc(Cl)c(-c3nc4ccccc4[nH]3)c2)c1 | 38% (active)
Cc1ccc2c(c1)-c1nc(-c3ccccc3)cc(-c3ccccc3)c1CO2 | 91%
Cc1nn2c(C)c(C(=O)NCc3cccc(Br)c3)cnc2c1-c1ccccc1 | 66%
O=C1CC(c2ccccc2)Cc2[nH]c(=O)c(C(=O)Nc3ccc(F)cc3)cc21 (stereo not given) | 101%

Structure (SMILES) | survival
O=C(CC1(O)C(=O)N(Cc2ccccc2)c2ccc(Br)cc21)c1ccccc1 (stereo not given) | 99%
CCn1c(=O)c2sccc2n2c(CCC(=O)Nc3ccc(F)cc3)nnc12 | 82%
CN1C(C(=O)c2ccccc2)=C(OC(=O)c2ccc(Br)cc2)c2ccccc2S1(=O)=O | 123%
O=C(/C=C/c1ccccc1)Nc1ccccc1N1CCN(c2ccccc2)CC1 | 106%
COc1ccc(N2CCN(S(=O)(=O)c3c(C)nc4sc(C)cn4c3=O)CC2)cc1 | 92%
Cc1cc(C)cc(Nc2cc(C)nc3nc(-c4ccco4)nn23)c1 | 94%
Cc1cccc(NC(=O)CCCn2c(C)c3cnn(-c4ccccc4)c(=O)c3c2C)c1C | 71%
COc1ccc(NC(=O)CSc2nncn3c2cc2occc23)c(OC)c1 | 69%
CCN(CC)S(=O)(=O)c1nnc(NC(=O)COc2ccccc2)s1 | 100%
Cc1ccc(Cn2nc(C)c(NC(=O)c3cc(-c4ccc(F)cc4)on3)c2C)cc1 | 61%
COc1ccc(CNC(=O)CCn2c(=O)c3cccn3c3ccc(F)cc32)cc1OC | 91%
Cc1ccc(Cc2nc3ccccc3nc2SCC(=O)NCc2ccccc2Cl)cc1 | 120%
CCN(c1ccccc1)S(=O)(=O)c1nnc(NC(=O)c2ccccc2)s1 | 38% (active)
Cc1ccc(-c2nnc(SCc3ccccc3C#N)o2)cc1 | 69%
CC(C)(C)OC(=O)N1CCC(c2c(C(=O)N3CCN(c4ccccc4F)CC3)cnn2C(C)(C)C)CC1 | 68%
Cc1ccc(-c2csc(/C(C#N)=C/c3ccccc3Cl)n2)cc1 | 21% (active)
O=C(O)c1ccc(/C=N/n2cnnc2)cc1 | 111%
CC(=O)c1cccc(NC(=O)[C@H](Cc2ccccc2)N2Cc3ccccc3C2=O)c1 | 67%
CCOC(=O)c1c(NC(=O)c2cc(-c3cccc(OC)c3)on2)sc2c1CCCC2 | 46% (active)
CC1CCN(C(=O)c2cnn(-c3ccc(Cl)cc3)c2C2CCN(C(=O)OC(C)(C)C)CC2)CC1 | 76%
Cc1c(-c2nc(-c3ccccc3F)no2)nnn1-c1cc(F)ccc1F | 84%
CCn1c(SCC(=O)NC2CCCC2)nnc1-c1ccccc1 | 75%

Structure (SMILES) | survival
Cc1cccc(OCCSc2nnc(-c3cccs3)o2)c1 | 58%
CC1=C(C(=O)Nc2ccccc2)C(c2cccc(Cl)c2)n2nc(SCC(=O)c3ccc(C)cc3)nc2N1 (stereo not given) | 52% (active)
COc1ccccc1N(CC(=O)N1CCC(C)CC1)S(=O)(=O)c1ccc(C)cc1 | 134%
CCCN1CC=C2C(C#N)=C(N)C(C#N)(C#N)C(c3cccc(OC)c3)C2C1 (stereo not given) | 95%
COC(=O)c1c(NC(=O)C(C)Oc2ccc(Cl)c(C)c2)sc(C)c1C (stereo not given) | 15% (active)
CC(=O)N1C(=O)/C(=C2\SC(=S)N(C(C)C(=O)O)C2=O)c2ccccc21 (stereo not given) | 112%
COc1ccc(C2=C(C)C(N3CCC(C(=O)NCc4ccc(C)o4)CC3)=NS2(=O)=O)cc1 | 74%
COc1cccc(Cn2c(=O)n(-c3ccc(Br)cc3F)c(=O)c3sc4ccccc4c32)c1 | 96%
COc1ccc(N2CC(NC(=O)c3ccco3)CC2=O)cc1OC (stereo not given) | 89%
Nc1ccc(N2CCOCC2)cc1C(F)(F)F | 80%
Cc1nn(C(=O)COc2ccc(Cl)cc2)c(C)c1Sc1ccccc1 | 87%
CC1=C(C(=O)Nc2ccc(C)cc2C)C(c2ccc[nH]2)n2ncnc2N1 (stereo not given) | 89%
Cc1c(CNCc2ccc(Cl)cc2)c(C(=O)O)c(C)n1Cc1ccc(F)cc1 | 77%
CCOc1cc(CNC(=O)c2ccc3nc(C(C)C)oc3c2)cc(OCC)c1OCC | 47% (active)
Cc1ccc(Oc2c(C(F)(F)F)oc3cc(OCC(=O)NC4CCCCC4)ccc3c2=O)cc1 | 46% (active)
O=c1cc2nc(-c3ccccc3F)nc(SCc3ccc(Br)cc3)n2[nH]1 | 0% (active)
Cc1cc(C)cc(NC(=O)C(=O)NCC(c2ccc3c(c2)OCO3)N2CCOCC2)c1 (stereo not given) | 107%
CC(C)CNC(=O)c1cccc(Cl)c1 | 82%
O=C(CSc1nnc(NC(=O)NC2CCCCC2)s1)Nc1ccccc1F | 79%
Cc1cccc(CNC(=O)c2oc3c(c2C)-c2nn(Cc4cccc(Cl)c4)cc2CC3)c1 | 97%
CCCN(C(=O)c1cn(C)c(=O)c2ccccc12)c1ccccc1C | 79%
